This note sets out measurements from ChEMBL document CHEMBL4513216, “Probing the Open Global Health Chemical Diversity Library for Multistage-Active Starting Points for Next-Generation Antimalarials” (ACS Infect Dis, 2020).

The campaign covered roughly 69,000 compounds. About 8,600 (12%) showed an effect of 50% or more. For the sample, strong results were picked, then their nearest neighbours and some compounds at random.

In the test the test system is Plasmodium berghei. Kind of test: Screen against P. berghei liver stage (PbLuc), transformed with Luciferase, at 10uM. The conditions noted are these: tested at 10 uM. The class given is functional, HepG2.
For the compound `Cn1nc2c(cc1=O)CN(Cc1nc(-c3ccsc3)no1)CC2`, the INHIBITION came out at -7.31%.
In the case of `Cc1nccn1CCCNc1ncccc1C#N`, the INHIBITION was found to be 18.4%.
`CCc1cc(C(=O)N2CCCC2c2nc(C)c(CC)c(O)n2)on1` (configuration not stated): the INHIBITION worked out at -21.4%.
Take `Cc1ccc2oc([C@H]3CCN(Cc4ccccc4)C3)nc2c1`: the INHIBITION is reported as 22.3%.
For `O=C(c1sccc1C1CC1)N1CCCN(c2cccnn2)CC1` the value was 15.7%; for `CCc1cnc(N)nc1N1CCCC2(CCOCC2)C1`, -3.77%; for `COc1cc(C)ccc1OCc1nc(C(=O)N2CCCNC(=O)C2)co1`, 63.8%.
In the case of `Cc1ccc2c(c1)CN(C(=O)c1cccnc1)C(CN(C)C)CO2` (configuration not stated) it was 46%; in that of `CC(C)c1cc(=O)[nH]c(-c2ccccc2CN2CCCC2C)n1` (configuration not stated), 31.8%; in that of `CC(C)c1ocnc1C(=O)NC(c1nnc2n1CCNCC2)C(C)C` (configuration not stated), 65.5%.
For `CC(C)NC(=O)N1CCC[C@H]1C(=O)NCCCc1cnn(C)c1` the value was -34.6%; for `O=C(NC1CC1)c1cc(Sc2ncccn2)ccn1`, -17.1%.
For the compound `Cn1cnnc1C1CCCN(C(=O)NCc2ccccn2)C1` (configuration not stated), the INHIBITION came out at 1.75%.
For `COC(=O)c1ccc(OC)c(OC23CCCN(CC2)C3)c1` (configuration not stated) the value was -9.76%; for `CN(C)C(=O)[C@@H]1CC[C@@H]2[C@@H](CCN2Cc2nccs2)O1`, -22.1%.
In the case of `CCc1cc(C(F)(F)F)c2c(C3CCN(C(=O)COC)CC3)noc2n1` it was 52%.
For `Cc1cccn2c(=O)cc(OC(=O)c3ccc(OC(C)C)cc3)nc12` the value was -5.59%; for `O=C(CCCc1ccccc1)N1CCCC(n2cncn2)C1` (configuration not stated), -12.2%.
With `c1nc(N2CCOCC2)sc1-c1cncn1CCCN1CCCCC1`, the INHIBITION was found to be 8.32%.
For `COCc1nc2ncc3c(=O)n(-c4ccc(OC)cc4)ccc3n2n1` the value was 15%; for `CCOCCCNC(=O)c1nc2c(s1)CCCN2c1ccc(C)nn1`, 35.8%; for `Cc1nc(C(C)Nc2ncnc3c2CCNCC3)c(C)s1` (configuration not stated), -10.9%.
For `COCC(=O)NC(Cc1cc(N(C)C)nc(C2CC2)n1)c1ccccc1` (configuration not stated) the value was 51.4%.
Consider `COCCN1Cc2ccccc2C2(CCN(S(C)(=O)=O)CC2)C1`, for which the INHIBITION is -21.1%.
In the case of `Cc1cc(C2CCCN(C(=O)Cc3csc(C(C)C)n3)C2)n[nH]1` (configuration not stated) it was -23.8%; in that of `COC(=O)CN(CC1CCOC1)C1CC1` (configuration not stated), 50.5%.
For `COc1cc(CSc2nnc(C)n2CC(N)=O)ccc1SC` the value was -9.93%; for `O=C1CCC2(CCN(Cc3ncccn3)CC2)CN1CCCO`, -33.5%.
In the case of `Cc1nn(C)c(C)c1-c1ccc(=O)n(C(C)C(=O)NC2CCCC2)n1` (configuration not stated) it was 35.05%; in that of `Cc1cc2c(=O)n3c(nc2s1)CCN(C(=O)c1ccnn1C)CC3`, -16.5%.
Consider `COCCC1(C(=O)O)CCCN(C(=O)c2cnc3c(c2)CCCC3)C1` (configuration not stated), for which the INHIBITION is given as 47.1%.
In the case of `CS(=O)(=O)NCC1CCCN(C(=O)COCc2ccccc2)C1` (configuration not stated) it was 32.6%; in that of `O=C(c1ccccc1)C1CCN(c2cncc(-n3cccn3)n2)CC1`, 74.8%.
For `CCn1nc(C)cc1S(=O)(=O)N1CCC2(CCCN(C(C)C)C2=O)C1` (configuration not stated) the value was 58.6%.
In the case of `CCNC(=O)CN1CCCC(c2ccc(C(=O)O)cc2)C1` (configuration not stated) it was 45%.
On to `CCOc1ccc(NC(C)=O)cc1S(=O)(=O)Nc1ccon1`, for which the INHIBITION is recorded as 7.83%.
In the case of `FC(F)C(F)(F)COCc1ncnn1-c1ccc2c(c1)OCO2` it was -98.6%; in that of `Cc1cnccc1CN1CC[C@@](C)(O)[C@H](Oc2cccc(F)c2)C1`, 56%; in that of `Cc1cc(C(=O)NC2CCc3nc(C)cn3C2)[nH]n1` (configuration not stated), -3.26%.
On to `COCC(=O)N1CCc2cccc(S(=O)(=O)N3CCOCC3)c2C1`, for which the INHIBITION was found to be 33.9%.
In the case of `O=c1cc2c(nn1CN1CCN(c3ccccc3)CC1)CCCC2` it was 38.9%.
For `CCc1nnc(Nc2cccc(C3CCN(C(=O)CN(C)C)CC3)n2)s1` the value was 22%.
For `CCc1n[nH]c(C2CN(C(=O)c3cnn(CC)c3)CCO2)n1` (configuration not stated) the value was -8.11%.
In the case of `Cc1ccnc(NC(=O)c2cccc(OCc3nnnn3C)c2)c1`, the INHIBITION was 39.8%.
In the case of `CSC(C)C(=O)NS(=O)(=O)c1ccc(F)c(C(F)(F)F)c1` (configuration not stated) it was 25%; in that of `CN(CCNc1cc(N2CCCC2CO)ncn1)Cc1ccccc1` (configuration not stated), -21.2%.
For `Cn1cc(-c2cnc(N3CCCC3)nc2)cc1C(=O)N1CCOCC1` the value was -18.4%; for `CCc1ncc(CN2CCC3(CCCN(CC4CCC4)C3)C2)cn1` (configuration not stated), 57.5%.
In the case of `Cc1ccc(-c2nc(C(=O)N(C)C3CCN(C)CC3)cs2)c(C)c1` it was 27.7%; in that of `Cc1cnn(-c2cccc(N3CCCCC3)n2)c1`, 39.3%.
`c1cc(-c2cn[nH]c2)ccc1CN1CCCCC1`: the INHIBITION came to 10.6%.
For `CCC1=N[C@@]2(CC[C@@H]3CN(CC(C)C)C[C@@H]32)C(=O)N1` the value was 24.9%.
